{
  "source": "the supplement of paper PMC7156485",
  "note": "± gives the standard deviation of the averaged measurements.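 Further: TDF denotes transformed human dermal fibroblasts of mesenchymal origin.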",
  "data": [
    {"tested_on": "HCC1569", "assay": "cell number relative to DMSO (% of DMSO); higher = more cells (less growth inhibition / toxicity)", "settings": "concentration: 10 µM; 24 h", "outline": "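Six fields per well were imaged at ×10 after the cells were fixed in 3.7% formaldehyde and stained with a rabbit anti-H1.0 antibody, an AlexaFluor 647 secondary and DAPI. The HCC1569 and TDF cells had been plated at 800 per well in 384-well plates (RPMI, 10% FBS) and treated in triplicate with compounds at 10 µM for 24 h at 37 °C. The values are the median of replicates of H1.0 nuclear intensity or cell number, as percent of the plate control. Smoothing for positional effects was applied to HCC1569 data.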", "values": [
      {"smiles": "COC1C=COC2(C)Oc3c(C)c(O)c4c(O)c(cc([O-])c4c3C2=O)NC(=O)C(C)=CC=CC(C)C(O)C(C)C(O)C(C)C(OC(C)=O)C1C.[Na+]", "note": "(stereo not drawn)", "cell number": 103},
      {"smiles": "FC(F)(F)c1cc(NC(=S)Nc2ccc(Br)cc2-c2nn[nH]n2)cc(C(F)(F)F)c1", "cell number": 90.3},
      {"smiles": "COc1ccc(C=C2c3ccccc3C(=O)c3ccccc32)cc1O", "note": "[10-(3-hydroxy-4-methoxybenzylidene)-9(10H)-anthracenone]", "cell number": 62.7},
      {"smiles": "O=C1NC(=O)C(c2cnc3ccccn23)=C1c1cn2c3c(cc(F)cc13)CN(C(=O)N1CCCCC1)CC2", "cell number": 66.9},
      {"smiles": "N#CC(=C(N)Sc1ccc(N)cc1)c1ccccc1C(F)(F)F", "note": "[MEK1/2 Inhibitor]", "cell number": 100},
      {"smiles": "COc1ccccc1N1CCN(CC(O)COc2cccc3ccccc23)CC1.Cl.Cl", "note": "(stereo not drawn) [Naftopidil dihydrochloride]", "cell number": 101},
      {"smiles": "O=C(NCCCCCCNC(=O)ON=C1CCCCC1)ON=C1CCCCC1", "cell number": 96.6},
      {"smiles": "O=C(O)c1cc2cc(F)ccc2[nH]1", "note": "[5-Fluoroindole-2-carboxylic acid]", "cell number": 99.3},
      {"smiles": "CC1=C(C)C(=O)C(CCCCC#CCCCC#CCO)=C(C)C1=O", "cell number": "99.09 ± 0.2"},
      {"smiles": "Cn1c(=O)c2c(ncn2Cc2ccc(C(C)(C)C)cc2)n(C)c1=O", "cell number": 81.6},
      {"smiles": "CCCCCCCCCCCC=CCC=CCCCC(=O)O", "note": "[5(Z), 8(Z)-Eicosadienoic acid]", "cell number": 101},
      {"smiles": "CCOc1ccc2c(c1)C(C)=CC(C)(C)N2", "note": "[Ethoxyquin]", "cell number": 100},
      {"smiles": "CC(=O)C1CCC2C3CCC4=CC(=O)CCC4(C)C3CCC12C", "note": "(stereo not drawn) [Progesterone]", "cell number": "101.3 ± 0.57"},
      {"smiles": "CC1(C)CCC2(C(=O)O)CCC3(C)C(=CCC4C5(C)CCC(O)C(C)(C)C5CCC43C)C2C1", "note": "(stereo not drawn) [Oleanolic acid]", "cell number": 101},
      {"smiles": "c1ccc2c(Cc3c[nH]c4ccccc34)c[nH]c2c1", "note": "[Diindolylmethane]", "cell number": "100.67 ± 0.0078"},
      {"smiles": "O=c1ccc2ccc(O)c(O)c2o1", "note": "[7,8-dihydroxy-2H-chromen-2-one]", "cell number": 99.2},
      {"smiles": "S=C(NCc1ccc2c(c1)OCO2)N1CCN(c2ncnc3c2oc2ccccc23)CC1", "cell number": 65.5},
      {"smiles": "CNC1C(OC2C(OC3C(O)C(O)C(N=C(N)N)C(O)C3N=C(N)N)OC(C)C2(O)C=O)OC(CO)C(O)C1O", "note": "(stereo not drawn) [Streptomycin]", "cell number": 105},
      {"smiles": "CC1(C)CCCC(C)(C2CCC3(C)C2C(O)CC2C4(C)CCC(O)C(C)(C)C4CCC23C)O1", "note": "(stereo not drawn) [Panaxadiol]", "cell number": 105},
      {"smiles": "COc1cc2c(c(OC)c1OC)-c1c(cc(OC)c(OC)c1OC)C[C@](C)(O)[C@@H](C)C2", "cell number": 100},
      {"smiles": "CC(Cc1ccccc1)Nc1ncnc2c1ncn2C1OC(CO)C(O)C1O", "note": "(stereo not drawn) [R(-)-N6-(2-Phenylisopropyl)adenosine]", "cell number": 107},
      {"smiles": "CC(C=CC=C(C)C=CC1=C(C)CCCC1(C)C)=CC=CC=C(C)C=CC=C(C)C=CC1=C(C)CCCC1(C)C", "cell number": 101},
      {"smiles": "CCCCCC(O)C=CC1C(O)CC(=O)C1CCCCCCC(=O)O", "note": "(stereo not drawn) [Prostaglandin E1]", "cell number": "102 ± 2"},
      {"smiles": "CCC1(c2ccccc2)NC(=O)N(C)C1=O", "note": "(stereo not drawn) [Mephenytoin]", "cell number": 100},
      {"smiles": "CC(=O)OCC(CCn1cnc2cnc(N)nc21)COC(C)=O", "note": "[Famciclovir]", "cell number": 103},
      {"smiles": "C[C@@H](Oc1cc(-c2cnn(C3CCNCC3)c2)cnc1N)c1c(Cl)ccc(F)c1Cl", "cell number": 59.6},
      {"smiles": "Cc1nnc(SCC2=C(C(=O)[O-])N3C(=O)C(NC(=O)Cn4cnnn4)C3SC2)s1.[Na+]", "note": "(stereo not drawn) [Cefazolin sodium]", "cell number": 101},
      {"smiles": "CN=C(NC#N)NCCSCc1nc[nH]c1C", "note": "[Cimetidine]", "cell number": "102 ± 1.8"},
      {"smiles": "CC(C)CC(NC(=O)C(COC(C)(C)C)NC(=O)C(Cc1ccc(O)cc1)NC(=O)C(CO)NC(=O)C(Cc1c[nH]c2ccccc12)NC(=O)C(Cc1cnc[nH]1)NC(=O)C1CCC(=O)N1)C(=O)NC(CCCN=C(N)N)C(=O)N1CCCC1C(=O)NNC(N)=O", "note": "(stereo not drawn) [Goserelin]", "cell number": 100},
      {"smiles": "CN(CCOc1ccc(CC(Nc2ccccc2C(=O)c2ccccc2)C(=O)O)cc1)c1ccccn1", "note": "(stereo not drawn)", "cell number": 102},
      {"smiles": "Br.CN1CCc2c(cc(O)c(O)c2Cl)C(c2cccc(Cl)c2)C1", "note": "(stereo not drawn)", "cell number": 89.6},
      {"smiles": "CC(C)(Oc1ccc(CCNC(=O)c2ccc(Cl)cc2)cc1)C(=O)O", "note": "[Bezafibrate]", "cell number": 98.4},
      {"smiles": "CC(=O)N1CCN(c2ccc(OCC3COC(Cn4ccnc4)(c4ccc(Cl)cc4Cl)O3)cc2)CC1", "note": "(stereo not drawn) [Ketoconazole]", "cell number": "85.7 ± 11"}
    ]}
  ]
}
